PubChem BioAssay (Tox21)
Inconclusive results are not listed. Active and inactive are the calls of the source. Unless noted, calls come from the whole dose curve; as a rule, active = well fitted curve in the direction sought with a large enough effect in the repeat runs; inconclusive = weak or mixed curves; inactive = no such curve, though single readings can be large; an effect the other way counts as inactive or inconclusive.

Columns and labels:
[1] = qHTS assay to identify small molecule agonists of the AP-1 signaling pathway - cell viability counter screen (AID 1159525; calls by dose curve; note: nearly all actives have a fitted effect of over 55% in size; note: potency is the fitted concentration of half-maximal effect)
Summary of the method: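 Same-well cytotoxicity counter screen of the Tox21 10K library in ME-180 cells. The readout is ATP-dependent luminescence after 5 h compound treatment. Data are normalised to DMSO and tetra n-octyl ammonium bromide controls.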

[2] = qHTS assay to identify small molecule agonists of the constitutive androstane receptor (CAR) signaling pathway - cell viability counter screen (AID 1224836); note: series mostly up to about 92 µM; % is set by controls: 0 for no effect and ±100 for the full control effect; nearly all actives have a fitted effect of over 45% in size
Summary of the method: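 Double-stable HepG2 hepatoma cells (hCAR plus CYP2B6-2.2kb) are treated for 23 h at 37 C with test compounds in 15-point concentration series. PK11195 at 0.75 uM final is co-added. Cell viability is quantified by CellTiter-Fluor.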

[3] = qHTS assay to identify small molecule antagonists of the constitutive androstane receptor (CAR) signaling pathway - cell viability counter screen (AID 1224837); note: nearly all actives have a fitted effect of over 45% in size; note: potency is the fitted concentration of half-maximal effect; for activity change, negative = cytotoxicity: series mostly up to about 92 µM; % is set by controls: 0 for no effect and ±100 for the full control effect
Summary of the method: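 In quantitative HTS format, compounds at 15 concentrations were applied to HepG2 cells double-transfected with hCAR and CYP2B6-2.2kb under 50 nM CITCO stimulation; live-cell protease activity was read after 23 hr via CellTiter-Fluor.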

[4] = qHTS RealTime-Glo MT Cell Viability Assay in HepG2 cells - 24 hour (AID 1224867); note: % is set by controls: 0 for no effect and ±100 for the full control effect; nearly all actives have a fitted effect of over 50% in size
Summary of the method: (§1)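 HepG2 suspension premixed with RealTime-Glo reagents is plated at 600 cells per well and left 5 h at 37 C/5% CO2. Compounds in DMSO then go in, and bioluminescence reflecting viable cell number is recorded over 40 h.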

[5] = qHTS RealTime-Glo MT Cell Viability Assay in HEK293 cells - 32 hour (AID 1224868); note: nearly all actives have a fitted effect of over 50% in size; note: potency is the fitted concentration of half-maximal effect
Summary of the method: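 Reads taken at 0, 8, 16, 24, 32 and 40 h from the same wells. HEK293 cells (600/well) carried RealTime-Glo reagents from seeding, with compound added after a 5 h settle at 37 C.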

[6] = A CellTox Green Cytotoxicity Assay to monitor cytotoxicity in HepG2 cells - 24 hour (AID 1224878); note: nearly all actives have a fitted effect of over 45% in size; note: potency is the fitted concentration of half-maximal effect; for Cytotoxicity: % is set by controls: 0 for no effect and ±100 for the full control effect
Summary of the method: (§2)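 Fluorescent DNA-binding dye, 600 HepG2 cells/well, 5 h preincubation then compound in DMSO; same plates read at 0–40 h, 37 C.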

[7] = A CellTox Green Cytotoxicity Assay to monitor cytotoxicity in HepG2 cells - 40 hour (AID 1224879); note: nearly all actives have a fitted effect of over 40% in size; note: potency is the fitted concentration of half-maximal effect; for cytotoxicity increase: % is set by controls: 0 for no effect and ±100 for the full control effect
Summary of the method: as §2

[8] = A CellTox Green Cytotoxicity Assay to monitor cytotoxicity in HEK293 cells - 8 hour (AID 1224884); note: % is set by controls: 0 for no effect and ±100 for the full control effect; nearly all actives have a fitted effect of over 35% in size
Summary of the method: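 Homogeneous no-lysis format: HEK293 cell suspension mixed with CellTox Green reagent, seeded, incubated 5 h at 37 C/5% CO2, then dosed by pintool with compound in DMSO.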

[9] = qHTS RealTime-Glo MT Cell Viability Assay in HepG2 cells - 16 hour (AID 1224885); note: % is set by controls: 0 for no effect and ±100 for the full control effect; nearly all actives have a fitted effect of over 50% in size
Summary of the method: as §1

[10] = qHTS assay to identify small molecule agonists of the sonic hedgehog signaling (Shh) pathway - cell viability counter screen (AID 1259366); note: nearly all actives have a fitted effect of over 50% in size; note: potency is the fitted concentration of half-maximal effect; for viability change, negative = cytotoxic: % is set by controls: 0 for no effect and ±100 for the full control effect
Summary of the method: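 Compounds in DMSO were pin-transferred onto 3T3 Gli1-Luc cells that had settled 4hr; plates then stood 24hr at 37C and 5% CO2. One hour before the end, CellTiter-Fluor was added and fluorescence recorded.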

[11] = qHTS assay to identify small molecule antagonists of the sonic hedgehog signaling (Shh) pathway - cell viability counter screen (AID 1259367); note: % is set by controls: 0 for no effect and ±100 for the full control effect; nearly all actives have a fitted effect of over 55% in size
Summary of the method: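 Tox21 library chemicals were tested on a Gli1-Luc NIH/3T3 clone (2,000 cells/well) stimulated by conditioned medium; viability was quantified as fluorescence from CellTiter-Fluor reagent added at 23 hr.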

[12] = qHTS assay to identify small molecule agonists of the estrogen receptor alpha (ER-alpha) signaling pathway in the presence of an antagonist - cell viability counter screen (AID 1259386);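 note: cells exposed to compounds for 22 h at 37 °C before the viability read; nearly all actives have a fitted effect of over 30% in size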; note: potency is the fitted concentration of half-maximal effect
Summary of the method: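 Steps: 5-day stripped-FBS culture; seed and incubate 24hr; add ICI-182,780 (10.0nM final); pin 15-point compound titration; incubate 22hr at 37C; add CellTiter-Fluor at 21hr; read fluorescence.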

[13] = qHTS assay to identify small molecule antagonists of the TGF-beta/Smad signaling pathway - cell viability counter screen (AID 1346824)
Summary of the method: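 SBE-bla HEK 293T cells, incubated overnight, then compound plus 0.25 ng/mL TGF-beta1 (stock added) for 5 hr at 37 C. Viability was read in the same wells by CellTiter-Glo luminescence after 30 min at room temperature.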

[14] = qHTS assay to identify small molecule agonists of the TGF-beta/Smad signaling pathway - cell viability counter screen (AID 1346829); note: top concentration of the series differs between compounds; % is set by controls: 0 for no effect and ±100 for the full control effect; nearly all actives have a fitted effect of over 45% in size
Summary of the method: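 Same-well cytotoxicity: CellTiter-Glo added after the 2 hr room-temperature beta-lactamase substrate step, luminescence measured 30 min later; cells had 5 hr of compound at 37 C.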

[15] = qHTS assay to identify small molecule antagonists of the estrogen related receptor (ERR) signaling pathway from Tox21 library - cell viability counter screen (AID 1224834); note: nearly all actives have a fitted effect of over 30% in size; note: potency is the fitted concentration of half-maximal effect
Summary of the method: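 In this quantitative HTS format, ERR cells receive compounds in DMSO and are incubated for 17.5 h at 37 C. Live-cell protease activity is then detected with CellTiter-Fluor.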

[16] = target: Nuclear receptor subfamily 1 group I member 2 (Homo sapiens) (UniProt O75469); experiment: Human pregnane X receptor (PXR) small molecule agonists, qHTS assay (AID 1346982); note: nearly all actives have a fitted effect of over 35% in size; note: potency is the fitted concentration of half-maximal effect
Sequence of Nuclear receptor subfamily 1 group I member 2 (Homo sapiens) (O75469 whole entry, looked up): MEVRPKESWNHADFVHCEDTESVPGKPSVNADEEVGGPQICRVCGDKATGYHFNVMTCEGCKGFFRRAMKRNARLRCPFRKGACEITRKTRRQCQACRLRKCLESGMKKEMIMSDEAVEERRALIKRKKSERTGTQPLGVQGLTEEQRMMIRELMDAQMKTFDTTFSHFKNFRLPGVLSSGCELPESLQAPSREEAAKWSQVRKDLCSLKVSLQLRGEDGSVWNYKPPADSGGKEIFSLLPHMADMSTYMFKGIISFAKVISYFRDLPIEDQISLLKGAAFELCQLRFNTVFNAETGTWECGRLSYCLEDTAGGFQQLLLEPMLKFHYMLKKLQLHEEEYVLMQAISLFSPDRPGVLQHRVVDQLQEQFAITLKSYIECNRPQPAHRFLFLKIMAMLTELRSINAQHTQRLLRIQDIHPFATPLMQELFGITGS
Summary of the method: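 After plating in 5% charcoal-stripped FBS and a 5 hr rest, PXR-Luc HepG2 cells received compounds in DMSO. Following 24 hr at 37 C, ONE-Glo was added and light output read.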

[17] = target: Cytochrome P450 2C19 (Homo sapiens) (UniProt P33261); experiment: Cytochrome P450 Family 2 Subfamily C Member 19 (CYP2C19) small molecule antagonists: luciferase reporter qHTS assay (AID 1671197); note: nearly all actives have a fitted effect of over 65% in size; note: potency is the fitted concentration of half-maximal effect
Sequence of Cytochrome P450 2C19 (Homo sapiens) (P33261 whole entry, looked up): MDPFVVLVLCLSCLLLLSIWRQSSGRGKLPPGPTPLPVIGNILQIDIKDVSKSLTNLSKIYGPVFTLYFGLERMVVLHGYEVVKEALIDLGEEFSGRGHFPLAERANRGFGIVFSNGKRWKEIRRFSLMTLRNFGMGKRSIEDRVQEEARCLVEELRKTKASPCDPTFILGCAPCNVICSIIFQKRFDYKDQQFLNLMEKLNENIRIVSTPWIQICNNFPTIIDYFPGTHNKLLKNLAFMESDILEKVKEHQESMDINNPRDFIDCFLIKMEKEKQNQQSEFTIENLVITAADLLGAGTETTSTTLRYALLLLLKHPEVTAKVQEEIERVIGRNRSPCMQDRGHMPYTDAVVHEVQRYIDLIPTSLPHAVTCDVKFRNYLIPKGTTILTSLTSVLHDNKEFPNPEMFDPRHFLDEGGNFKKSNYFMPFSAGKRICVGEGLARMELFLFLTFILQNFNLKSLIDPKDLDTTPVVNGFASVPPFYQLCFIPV
Summary of the method: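 Quantitative high-throughput screen of the Tox21 library using CYP2C19 with proluciferin substrate. Reaction: NADPH regeneration, 37C, 1 h, after 10 min compound preincubation at room temperature. Readout: luminescence.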

[18] = target: Cytochrome P450 2C9 (Homo sapiens) (UniProt P11712); experiment: Cytochrome P450 Family 2 Subfamily C Member 9 (CYP2C9) small molecule antagonists: luciferase reporter qHTS assay (AID 1671198); note: nearly all actives have a fitted effect of over 50% in size; note: potency is the fitted concentration of half-maximal effect
Sequence of Cytochrome P450 2C9 (Homo sapiens) (P11712 whole entry, looked up): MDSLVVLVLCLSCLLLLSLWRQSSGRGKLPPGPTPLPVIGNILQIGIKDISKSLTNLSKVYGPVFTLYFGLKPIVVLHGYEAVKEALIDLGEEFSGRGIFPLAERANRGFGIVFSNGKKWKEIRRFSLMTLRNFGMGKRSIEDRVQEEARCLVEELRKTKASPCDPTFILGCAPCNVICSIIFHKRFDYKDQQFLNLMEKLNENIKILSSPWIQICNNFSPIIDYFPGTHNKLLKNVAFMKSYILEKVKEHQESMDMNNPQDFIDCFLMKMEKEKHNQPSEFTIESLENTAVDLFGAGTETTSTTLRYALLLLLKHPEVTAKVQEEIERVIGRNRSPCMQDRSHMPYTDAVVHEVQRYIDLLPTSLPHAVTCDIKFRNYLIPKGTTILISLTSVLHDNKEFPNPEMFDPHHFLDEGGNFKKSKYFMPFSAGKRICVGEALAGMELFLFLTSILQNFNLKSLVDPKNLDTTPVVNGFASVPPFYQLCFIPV
Summary of the method: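 P450-Glo proluciferin substrate with CYP2C9 enzyme; 10 min RT preincubation, then NADPH regeneration 1 h at 37C; luciferin detection reagent 20 min RT, luminescence in relative luminescence units.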

[19] = target: Luciferin 4-monooxygenase (Photinus pyralis) (UniProt P08659); experiment: qHTS assay to identify small molecule inhibitors of firefly luciferase (AID 1224835); note: series mostly up to about 120 µM; % is set by controls: 0 for no effect and ±100 for the full control effect; nearly all actives have a fitted effect of over 25% in size
Sequence of Luciferin 4-monooxygenase (Photinus pyralis) (P08659 whole entry, looked up): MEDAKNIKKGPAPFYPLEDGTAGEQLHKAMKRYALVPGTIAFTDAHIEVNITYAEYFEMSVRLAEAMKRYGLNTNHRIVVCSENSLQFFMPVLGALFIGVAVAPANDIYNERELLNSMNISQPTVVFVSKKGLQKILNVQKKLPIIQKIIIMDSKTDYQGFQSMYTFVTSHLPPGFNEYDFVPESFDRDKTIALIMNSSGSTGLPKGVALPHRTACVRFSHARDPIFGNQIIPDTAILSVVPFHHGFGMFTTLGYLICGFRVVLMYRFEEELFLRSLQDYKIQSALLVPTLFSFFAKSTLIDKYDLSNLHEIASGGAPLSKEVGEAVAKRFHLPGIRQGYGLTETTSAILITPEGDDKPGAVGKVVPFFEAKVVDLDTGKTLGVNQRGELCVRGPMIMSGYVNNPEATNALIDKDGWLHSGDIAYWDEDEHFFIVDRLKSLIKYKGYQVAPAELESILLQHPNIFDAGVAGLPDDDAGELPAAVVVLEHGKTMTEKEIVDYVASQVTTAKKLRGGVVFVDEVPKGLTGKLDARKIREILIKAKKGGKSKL
Summary of the method: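 Biochemical qHTS: compounds run as interplate titrations against purified firefly enzyme, with D-luciferin and ATP each at its KM concentration. Light output recorded by CCD imaging.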

[20] = target: Retinoic acid receptor RXR-alpha (Homo sapiens) (UniProt P19793); experiment: qHTS assay to identify small molecule agonists of the RXR signaling pathway (AID 1159527; calls by dose curve; note: % is set by controls: 0 for no effect and ±100 for the full control effect; nearly all actives have a fitted effect of over 35% in size)
Sequence of Retinoic acid receptor RXR-alpha (Homo sapiens) (P19793 whole entry, looked up): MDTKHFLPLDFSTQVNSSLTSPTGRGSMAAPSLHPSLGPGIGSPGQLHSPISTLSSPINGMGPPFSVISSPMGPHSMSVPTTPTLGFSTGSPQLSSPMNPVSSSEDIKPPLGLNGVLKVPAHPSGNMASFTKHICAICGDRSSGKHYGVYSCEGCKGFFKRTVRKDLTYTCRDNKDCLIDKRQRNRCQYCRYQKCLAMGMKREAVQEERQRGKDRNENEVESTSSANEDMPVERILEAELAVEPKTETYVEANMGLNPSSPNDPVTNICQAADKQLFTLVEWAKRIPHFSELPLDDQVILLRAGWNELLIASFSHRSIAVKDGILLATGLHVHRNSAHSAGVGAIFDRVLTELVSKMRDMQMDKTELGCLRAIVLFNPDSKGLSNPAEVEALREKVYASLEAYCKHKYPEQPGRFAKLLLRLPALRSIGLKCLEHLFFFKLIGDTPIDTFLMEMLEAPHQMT
Summary of the method: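 Compounds in DMSO were added to RXR-alpha-UAS-bla HEK 293T cells kept in 2% charcoal-stripped serum, and incubated 16 hr at 37 C with 5% CO2. Reporter signal came from a 2 hr B/G FRET substrate step.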

C[C@]12CC[C@@H](O)C[C@@H]1CC[C@@H]1[C@@H]2CC[C@]2(C)C(=O)CC[C@@H]12
active: Potency [1] 49 µM | Potency [5] 24.5 µM
inactive: Potency [2] | Potency [3] | Potency [4] | Potency [6] | Potency [7] | Potency [8] | Potency [9] | Potency [10] | Potency [11] | Potency [12] | Potency [13] | outcome [14]

Cc1ccc2nc3sc(=O)sc3nc2c1
inactive: viability change, negative = cytotoxic [15] -9.38% [at 19 µM] | viability change, negative = cytotoxic [2] 1.63% [at 19 µM] | activity change, negative = cytotoxicity [3] 11.8% [at 19 µM] | activity change, negative = cytotoxicity [4] -4.88% [at 15.8 µM] | activity change, negative = cytotoxic [5] 8.73% [at 15.8 µM] | cytotoxicity [6] -2.5% [at 15.8 µM] | cytotoxicity increase [7] -2.41% [at 15.8 µM] | cytotoxicity increase [8] 4.71% [at 15.8 µM] | activity change, negative = cytotoxic [9] 0.198% [at 15.8 µM] | viability change, negative = cytotoxic [10] -7.48% [at 19 µM] | activity change, negative = cytotoxicity [12] -6.53% [at 19 µM] | viability change, negative = cytotoxic [13] 2.33% [at 15.8 µM] | activity change, negative = cytotoxicity [14] 17% [at 15.8 µM] | activation [16] 20.6% [at 19 µM]
active: Potency [17] 16.9 µM

Nc1ccc([N+](=O)[O-])cc1
active: Potency [1] 38.9 µM | Potency [15] 15.4 µM | Potency [3] 30.6 µM | Potency [5] 38.9 µM | Potency [6] 43.6 µM | Potency [7] 43.6 µM | Potency [10] 30.6 µM | Potency [12] 27.3 µM | Potency [16] 61.1 µM | Potency [17] 3.56 µM | Potency [18] 25.2 µM
inactive: Potency [4] | Potency [9] | Potency [13] | outcome [14]

O=[N+]([O-])c1c(Cl)c(Cl)cc(Cl)c1Cl
active: Potency [7] 54.9 µM | Potency [17] 71 µM
inactive: Potency [1] | Potency [15] | Potency [19] | Potency [2] | Potency [3] | Potency [4] | Potency [5] | Potency [9] | Potency [10] | Potency [11] | Potency [12] | Potency [13] | outcome [14]

CC(c1ccccc1)(c1ccc(O)cc1)c1ccc(O)cc1
active: Potency [1] 49 µM | Potency [15] 61.1 µM | Potency [5] 43.6 µM | Potency [6] 43.6 µM | Potency [7] 38.9 µM | Potency [10] 68.6 µM | Potency [16] 17.2 µM | Potency [17] 8.94 µM | Potency [18] 8.94 µM
inactive: Potency [19] | Potency [2] | Potency [3] | Potency [4] | Potency [8] | Potency [9] | Potency [12] | Potency [13] | outcome [14]

COc1ccc(C(c2ccc(OC)cc2)C(Cl)(Cl)Cl)cc1
active: Potency [5] 48.7 µM | Potency [16] 17.1 µM | Potency [17] 0.354 µM | Potency [18] 1.82 µM
inactive: Potency [15] | Potency [2] | Potency [3] | Potency [6] | Potency [7] | Potency [10] | Potency [13] | outcome [14]

CCN(CC)C(=O)Cl
inactive: Potency [1] | Potency [20] | Potency [15] | Potency [19] | Potency [2] | Potency [3] | Potency [4] | Potency [5] | Potency [6] | Potency [7] | Potency [8] | Potency [9] | Potency [10] | Potency [11] | Potency [12] | Potency [13] | outcome [14] | Potency [16] | Potency [17] | Potency [18]
